SKKanGAS inh – S. pyogenes SKKanGAS growth inhibitors in kanamycin, primary screen, streptokinase expression inhibitor project, SKKanGAS strain, BacTiter-Glo luminescence; 6 h; inhibition, % at 7.5 µM; hit rate 1.3% among 300,000;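 active = mean replicate score, as percent of positive control median, at least 50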;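 note: strain carries kanamycin resistance gene driven by streptokinase promoter and grows in 40 µg/ml kanamycin; loss of luminescence reflects streptokinase promoter inhibition or plain growth inhibition; 0% = median of DMSO wells and 100% = positive control at its reference dose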
PfHsp90 set2 – growth inhibition of PfHsp90-expressing yeast, primary screen, antimalarial PfHsp90 inhibitor project, S. cerevisiae, BacTiter-Glo luminescence, single point, set 2; BacTiter-Glo ATP, 48 h; yeast lacking PDR1 and PDR3 efflux regulators; inhibition, % at 9.4 µM; hit rate 0.32% among 310,000; AID 504621, 2011;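 active = every replicate shows inhibition above about 80%, whatever the replicate mean, limit read from the data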;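 note: 0% = DMSO neutral controls and 100% = 20 µM radicicol positive controls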
NALP3 yeast inh – NALP3 inflammasome inhibitors in reconstituted yeast, primary screen, luminescence, uHTS. Yeast reconstituted NLRP3/ASC/caspase-1, beta-gal luminescence, 24 h. inhibition, % at 10 µM. hit rate 0.39% among 330,000. AID 2825, 2010;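 active = inhibition of 50% or more; inactive = inhibition below 50%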;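 note: plate controls were induced DMSO wells for no effect and uninduced yeast grown without galactose for full effect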
tim23-1 inh – growth inhibitors of tim23-1 mutant yeast, primary screen, luminescence, uHTS; AID 463212, 2010; S. cerevisiae tim23-1 growth, BacTiter-Glo luminescence, 24 h; inhibition, % at 20 µM; hit rate 1.3% among 330,000;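 active = growth inhibition of the mutant yeast at or above 50%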;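 note: temperature-sensitive mutant grown at 25 °C; plate controls were DMSO-treated mutant yeast for no effect and medium wells lacking yeast for full effect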
tim10-1 inh – growth inhibitors of tim10-1 mutant yeast, primary screen, luminescence, uHTS; AID 463190, 2010; hit rate 2.2% among 330,000; inhibition, % at 20 µM; S. cerevisiae tim10-1 ts strain growth, BacTiter-Glo, 24 h;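 active = inhibition of at least 40%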;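 note: mutant grown at 25 °C; 0% = DMSO wells with yeast and 100% = wells holding no yeast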
TIM10 inh – growth inhibitors of isogenic TIM10 control yeast, primary screen, counter-screen for tim10-1 yeast inhibitor project, luminescence, uHTS; S. cerevisiae TIM10 strain growth, BacTiter-Glo luminescence, 24 h; inhibition, % at 10 µM; hit rate 1.4% among 330,000; AID 463195, 2010;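 active = inhibition of 40% or more at the single tested concentration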;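 note: wild-type TIM10 isogenic control strain grown at permissive 25 °C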
tim10-1 conf – growth inhibitors of tim10-1 mutant yeast, confirmation, single concentration, luminescence, S. cerevisiae; shares compounds with tim10-1 inh; S. cerevisiae tim10-1 ts strain growth, BacTiter-Glo, 24 h; inhibition, % at 20 µM; hit rate 56% among 7,400;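 active = inhibition of yeast growth at or above a set limit in either of two repeat tests at 20 µM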;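 note: tim10-1 mutant grown at permissive 25 °C to find synthetic lethal compounds; 0% = DMSO yeast wells and 100% = medium wells without yeast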
TIM10 conf – growth inhibitors of wild-type TIM10 yeast, confirmation, counter-screen for tim10-1 synthetic lethality project, single concentration, luminescence, S. cerevisiae; hit rate 63% among 4,600; S. cerevisiae tim10 strain growth, BacTiter-Glo luminescence, 24 h; inhibition, % at 10 µM; shares compounds with TIM10 inh; AID 463215, 2010;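 active = inhibition of yeast growth at or above a set limit in either of two replicates at 10 µM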;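 note: this counterscreen used the strain with wild-type TIM10; 0% = yeast with DMSO and 100% = medium wells lacking yeast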
An asterisk follows results filed as active; ? = inconclusive; nt = no result given. The list is not random: actives were taken first. Their share in the collection is about 4.6%.

SMILES | SKKanGAS inh | PfHsp90 set2 | NALP3 yeast inh | tim23-1 inh | tim10-1 inh | TIM10 inh | tim10-1 conf | TIM10 conf
CCOC(=O)c1ccc(N2C(=O)CC(Sc3nnc(C)s3)C2=O)cc1 (configuration not stated) | 0.8 | -30.9 | 28.2 | 38.0 | 54.6* | 64.5* | 77.7* | 60.4*
Cc1ccccc1S(=O)(=O)c1c(C)cc(C)n(C(C)C)c1=O | 3.9 | -18.1 | -14.8 | 41.2 | 41.0* | 51.7* | 34.5* | -30.4
Cc1cccc(NC(=O)CCC(=O)N/N=C/c2cc([N+](=O)[O-])ccc2O)c1 | -28.4 | 2.5 | 24.0 | 0.4 | 1.6 | 17.4 | nt | nt
COc1ccccc1NC(=O)CCCC(=O)OCC(=O)c1ccc(F)cc1 | -6.3 | 11.2 | 6.5 | 11.8 | 25.0 | 5.5 | nt | nt
CCCCOc1ccc(Nc2cc(Cl)ccc2C(=O)O)cn1 | 21.6 | -47.1 | 9.4 | 34.5 | 52.1* | 41.2* | 26.4 | 33.6*
C=C1CCC[C@]2(C)C[C@H]3OC(=O)C(CNC(C)(CO)CO)[C@H]3CC12 (some centres not stated) | -1.8 | -23.6 | -68.0 | 43.8 | 50.8* | 43.4* | 51.9* | 50.2*
COc1cccc(CCc2nnc(CCC(=O)N3CCN(Cc4ccccn4)CC3)o2)c1 | 8.7 | 18.5 | 16.4 | 22.4 | 2.1 | 5.5 | nt | nt
O=c1c2cc(F)ccc2sn1-c1ccccc1 | nt | -7.3 | 18.0 | 37.6 | 45.5* | 47.3* | 55.7* | 76.8*
C=CCNc1nnc(SC2CC(=O)N(c3ccc(OCCC)cc3)C2=O)s1 (configuration not stated) | -6.9 | 9.8 | 18.9 | 45.6 | 63.0* | 67.6* | 74.0* | 69.4*
COc1ccc(CN2[C@@H](CC(C)=O)c3ccc(/C=C/C(C)=O)cc3S2(=O)=O)cc1 | 1.0 | nt | 9.8 | 48.4 | 54.9* | 55.0* | 51.3* | 54.7*
COc1ccc(Cn2c(-c3ccc(Br)cc3)c[n+]3ccccc23)cc1 | -2.9 | 7.6 | 17.9 | 8.1 | 48.2* | 54.6* | 30.5* | 25.2
Cc1ccc(Oc2nnc(-c3cccs3)c3ccccc23)cc1C | 11.2 | 16.5 | 15.8 | 41.6 | 45.9* | 46.2* | 20.4 | 13.4
O=[N+]([O-])c1cccc(-c2ccc(/C=N/NC(=S)Nc3cccc(F)c3)o2)c1 | 26.5 | -2.9 | 22.7 | 47.4 | 51.6* | 57.5* | 46.2* | 59.5*
Cc1nnc(SCC(=O)NC2CCCc3c2cnn3-c2ccccc2F)o1 (configuration not stated) | -6.0 | -3.2 | 11.4 | -4.6 | 4.5 | -6.2 | nt | nt
Cc1ccc(C(=O)Nc2ccc(S(=O)(=O)N3CCc4ccccc43)cc2)o1 | 1.4 | 1.2 | -1.0 | 47.2 | 49.1* | 51.6* | 33.1* | 43.4*
CC(=O)N(C)c1ccc(NC(=S)Nc2cccc3ccccc23)cc1 | 10.1 | -7.6 | 23.3 | 28.6 | 22.8 | 11.5 | nt | nt
Cc1ccc(Cl)cc1N1CCN(C(=O)CN(c2ccccc2)S(=O)(=O)N(C)C)CC1 | 8.4 | 21.5 | 8.2 | 19.6 | 24.6 | 11.2 | nt | nt
CC(C)(C)c1ccccc1NC(=S)NC1CCCCC1 | -0.7 | -11.6 | 28.0 | 36.9 | 43.3* | 44.6* | 20.4 | 32.3*
C=CC[C@H](CC(=O)NCCO)C(=O)N[C@H](COC(=O)[C@H](CC=C)CC(=O)OC(C)(C)C)c1ccccc1 | nt | 11.9 | 20.5 | 3.8 | -1.7 | 2.0 | nt | nt
Cc1c(CCOC(=O)C23CC4CC(CC(C4)C2)C3)sc[n+]1CC#N | 5.0 | -24.7 | 9.4 | 8.7 | 10.6 | 10.6 | nt | nt
COC(=O)c1ccc(/C=C/C(=O)O)cc1 | -9.1 | -22.9 | -3.5 | 0.8 | -10.8 | -12.9 | nt | nt
C=CCn1c(SCc2c(F)cccc2Cl)nnc1-c1ccco1 | 1.0 | -2.9 | 8.8 | 45.5 | 41.0* | 50.6* | 37.0* | 23.2
CN(C)c1ccc(Nc2nc(N)c3ccccc3n2)cc1 | 36.9 | 60.3 | 18.9 | 43.3 | 55.4* | 44.4* | 50.0* | 35.8*
Cc1ccsc1C(=O)N/N=C/C=C/c1ccccc1[N+](=O)[O-] | 3.6 | -11.0 | 24.1 | 48.6 | 48.1* | 61.9* | 48.0* | -18.8
CCOc1ccc(-c2nnc3ccc(SC(C)C)nn23)cc1 | 56.9* | -57.6 | 33.8 | 40.8 | 47.8* | 41.5* | 44.6* | 51.2*
SMILES | SKKanGAS inh | PfHsp90 set2 | NALP3 yeast inh | tim23-1 inh | tim10-1 inh | TIM10 inh | tim10-1 conf | TIM10 conf
C[C@@H]1CC=C[C@@H]2[C@H]1C(=O)N(Cc1ccccc1)[C@H]2c1cccc(C#Cc2ccccc2)c1 | nt | 1.6 | nt | 42.1 | 29.1 | 7.3 | nt | nt
CC(C)(C)c1ccc(-c2n[nH]c(=S)n2C2CCCC2)cc1 | 0.1 | -13.6 | 17.6 | 47.5 | 41.3* | 44.5* | 29.8* | 45.1*
O=C(C#Cc1ccccc1)c1ccc([N+](=O)[O-])cc1 | -0.8 | 101.1* | -39.5 | -95.3 | 43.4* | 54.5* | 8.9 | -24.9
C=C1CC[C@H](O)C/C1=C/C=C1\CCC[C@]2(C)[C@@H]([C@H](C)/C=C/[C@H](C)C(C)C)CC[C@@H]12 | nt | 4.5 | 15.3 | 6.8 | 15.2 | 10.0 | nt | nt
O=C(COc1ccccc1)Nc1nnc(COc2ccccc2)s1 | 4.1 | -10.9 | 27.9 | 4.3 | -14.6 | 0.4 | nt | nt
CCCN(CCC)C1CC(=O)N(Cc2ccccc2)C1=O (configuration not stated) | 11.8 | ? | 13.9 | 34.2 | 53.3* | 41.5* | 47.1* | 38.6*
CN(C)Cc1nc2c(c(=O)[nH]1)C1(CCCCC1)Cc1ccccc1-2 | -0.2 | -8.0 | -2.1 | 21.9 | 48.9* | 44.4* | 38.3* | 38.3*
Cc1cc(C)cc(N(CCC#N)C(=O)CSc2n[nH]c(N)n2)c1 | -9.1 | 6.4 | 6.2 | 8.4 | 16.9 | 0.1 | nt | nt
Cc1cc(N2CCC(C(=O)NC3CC3)CC2)nc(-c2ccccc2)n1 | 0.2 | 11.8 | 8.3 | 20.2 | 13.6 | 2.4 | nt | nt
COc1ccc(-c2cc(C(=O)N3CCN(c4ncccn4)CC3)c3ccccc3n2)cc1OC | nt | 3.7 | 16.8 | 29.2 | 17.2 | 18.7 | nt | nt
Cc1ccc(NC(=O)CN2CCCN(S(=O)(=O)c3ccc(Br)s3)CC2)cc1 | -3.3 | 18.1 | 7.3 | 36.5 | 43.5* | 42.4* | 32.4* | 29.1
COc1ccc(C(=O)CC(=O)C(=O)Nc2cc(Cl)c(OC)cc2OC)cc1 | 9.1 | 9.7 | -2.2 | 2.0 | -4.2 | -7.0 | nt | nt
N#Cc1c(Cl)c(Cl)c2nnc(-c3ccc(Br)cc3)n2c1Cl | 13.2 | nt | 6.0 | 42.0 | 45.7* | 58.2* | 28.5 | 14.9
COc1cc(/C=C2\SC(c3ccc(C)cc3)=NC2=O)ccc1O | 14.8 | -8.2 | 18.0 | 49.5 | 52.5* | 46.2* | 31.2* | 43.3*

Bioassay records (PubChem)
